The list is not random: actives were taken first. Their share in the collection is about 5.8%.
TRPV1 agonist: human TRPV1 agonism; TRPV1-expressing cells, Fluo-8 calcium influx, agonist mode; actives 0.19% (n = 320,000); activation, % at 8.33 µM; Q8NER1; in the data active means activation above about 80%; inconclusive means between about 30% and that limit; further: 0% is about no effect
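TRPV1-expressing cells were cultured overnight at 35.5C and loaded with Fluo-8 calcium dye for 40 to 90 min at room temperature. After a 10 s baseline, compound was added and calcium influx was read kinetically for 3 min (ex 480/em 520 nm).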
VP16 counter: Gal4-VP16 reporter inhibition counter-screen | Drosophila S2 Gal4-VP16 UAS-luciferase, luminescence, 20 h | Potency, µM (top dose mostly 53.6 µM), for the others: top-dose activity, negative = inhibition, usual class: inhibitors | actives 3.5% (n = 310,000) | AID 2546;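 further: Gal4-VP16 expression switched on by copper sulfate through the metallothionein promoter; potency means the concentration at half of the fitted maximal effect; on the % scale 0 is the no-effect control and ±100 the full control effect; nearly all actives have a fitted effect of over 50% in size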
TRPV1 potentiator: human TRPV1 potentiation | Q8NER1 | TRPV1-expressing cells, Fluo-8 calcium influx, capsaicin EC20 potentiation | potentiation, % at 8.33 µM | actives 0.02% (n = 320,000) | AID 540277; in the data active means potentiation above about 80%; inconclusive means between about 30% and that limit; further: 0% is about no effect
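Fluo-8 calcium influx in TRPV1-expressing cells, kinetic read (ex 480/em 520 nm). Compound added and read 3 min for agonist activity, followed by capsaicin at EC20 final and 2 min further read for enhancement.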
RORg inh: inhibitors of mouse ROR gamma transcriptional activity | P51450 | Drosophila S2 Gal4-RORgamma UAS-luciferase reporter, 20 h | Potency, µM (top dose mostly 53.6 µM), for inactives: at the highest dose activity change, negative = inhibition, actives largely listed as inhibitors | actives 5.4% (n = 310,000); further: potency means the concentration at half of the fitted maximal effect; on the % scale 0 is the no-effect control and ±100 the full control effect; nearly all actives have a fitted effect of over 60% in size
Target sequence (P51450 whole entry, looked up, the tested form may be a part): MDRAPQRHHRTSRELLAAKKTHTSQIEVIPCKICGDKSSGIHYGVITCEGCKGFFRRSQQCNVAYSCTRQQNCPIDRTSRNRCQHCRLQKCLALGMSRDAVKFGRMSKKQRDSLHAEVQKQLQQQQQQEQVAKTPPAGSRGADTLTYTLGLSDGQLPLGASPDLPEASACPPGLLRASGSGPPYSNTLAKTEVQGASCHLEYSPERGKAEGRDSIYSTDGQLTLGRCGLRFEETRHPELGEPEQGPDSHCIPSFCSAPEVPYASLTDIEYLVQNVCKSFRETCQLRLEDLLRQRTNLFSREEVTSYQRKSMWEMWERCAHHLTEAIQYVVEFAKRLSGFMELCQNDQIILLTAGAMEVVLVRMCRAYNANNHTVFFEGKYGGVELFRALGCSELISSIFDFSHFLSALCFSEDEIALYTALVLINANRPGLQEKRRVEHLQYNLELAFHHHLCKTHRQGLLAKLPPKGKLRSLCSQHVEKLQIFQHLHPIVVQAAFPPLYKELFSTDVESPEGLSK
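Schneider cells (Drosophila), stable Gal4 DBD–ROR gamma + UAS-luc; 1 hr cmpd preincubation; Cu2+ induction 700 uM final; 20 hr ambient; luminescence.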
uPA generation: blocks generation of uPA at the cell surface. Potency, µM (series often up to 38.3 µM), for the others: at the top dose activity change, negative = inhibition, most hits filed as inhibitors. AID 540303. cell surface uPA generation assay, qHTS. actives 0.31% (n = 330,000); active means well fitted inhibition curve with a large enough effect; inconclusive means small, poorly fitted or top-dose-only effect; inactive means no such curve, though single readings can be large or run the other way; tested in mouse RAW 264.7 cells; further: potency means the concentration at half of the fitted maximal effect; on the % scale 0 is the no-effect control and ±100 the full control effect; nearly all actives have a fitted effect of over 55% in size
Active calls of the source: *; ? = inconclusive; nt = not tested or not shown; [ ] = another dose, or the depositor's remark. Unless noted, the call rests on the fitted dose curve; in most records, active means well fitted curve in the direction sought with a large enough effect; inconclusive means small, poorly fitted or top-dose-only effect, or another doubt; inactive means no such curve, though single readings can be large; an effect the other way counts as inactive or inconclusive.

SMILES	TRPV1 agonist	VP16 counter	TRPV1 potentiator	RORg inh	uPA generation
O=C(CCCN1C(=O)/C(=C/c2ccccc2Cl)SC1=S)N1CCOCC1	?	?	2.0	?	-12.4%
CCOC(=O)/C=C/C(=O)OCC(=O)N1CCN(C(=O)c2ccco2)CC1	1.5	?	3.2	11.2µM*	7.94µM*
O=C1/C(=C\c2ccc(O)c(O)c2)Oc2c1ccc(O[C@@H]1O[C@H](CO)[C@@H](O)[C@H](O)[C@H]1O)c2O	nt	-12.8%	nt	-13.6%	nt
Cc1ccc(S(=O)(=O)NN=C2C(=O)C3CCC2C3Cl)cc1 (stereo unspecified)	nt	nt	nt	nt	3.2%
COc1ccc(OC)c(C(C)NC(=O)c2ccco2)c1 (stereo unspecified)	-1.8	-6.1%	5.1	-0.1%[10 µM]	-29.9%
CNC(=S)NNC(=O)c1cccn(Cc2ccc(Cl)cc2Cl)c1=O	0.7	-4.4%	-1.5	37.4%	nt
COc1cccc(/C=N/NC(=O)c2cccs2)c1	10.7	-13.0%	-14.3	-40.4%	-3.4%
Cc1ccc(NC(=S)NCCc2ccccc2)nc1	25.6	5.01µM*	-4.6	0.501µM*	-1.0%
C#CCN1C(=O)S/C(=C\c2ccc(-c3ccc(Cl)c(C(=O)O)c3)o2)C1=O	-3.0	1.26µM*	-0.1	-9.8%[1.91 µM]	12.6%
Cc1cc(OCC(=O)NNC(=S)NCC2CCCO2)cc(C)c1Cl (stereo unspecified)	-2.3	6.31µM*	11.8	3.16µM*	-2.3%
Cc1cc(C)c2nc(NC(=O)c3ccco3)sc2c1	?	10µM*	-7.9	4.47µM*	?
N=C1N=C(N)c2cc3ccccc3cc21	nt	-6.3%	nt	-2.3%	nt
COc1ccc(/C=C2\CCC/C(=C\C=N\N(C)C)C2=O)cc1	8.0	7.4%	0.5	?	11.2µM*
CN1CCN(c2ncnc3ccc(-c4cccc(NS(C)(=O)=O)c4)cc23)CC1	nt	-21.4%	nt	-15.5%	nt
CCCCc1n[nH]c(=S)n1Cc1ccc(Cl)cc1	-0.9	7.08µM*	5.9	3.98µM*	4.4%
COc1ccc(C(=O)NCC(O)COc2ccc(C(C)(C)C)cc2)cc1[N+](=O)[O-] (stereo unspecified)	18.5	?	-8.2	-5.2%[10 µM]	nt
Fc1ccc(-c2n[nH]c(=S)n2CC2CCCO2)cc1 (stereo unspecified)	-0.4	?	10.0	11.2µM*	-5.5%
COC(=O)c1ccccc1NC(=S)NC(NC(=O)c1ccco1)C(Cl)(Cl)Cl (stereo unspecified)	5.5	-88.7%	4.0	7.94µM*	-11.5%
FC(F)OC(Cl)C(F)(F)F (stereo unspecified)	nt	7.0%	nt	3.2%	nt
S=c1[nH]nc(COc2ccc(Cl)cc2)n1-c1ccccc1	-1.3	3.16µM*	17.9	3.98µM*	3.7%
CC(C)(C)c1ccc(CN(Cc2ccco2)Cc2nnnn2C2CCCC2)cc1	-2.1	2.82µM*	-7.3	36.1%	0.7%
CCCOC(=O)NCCCN(C)C	nt	-1.2%	nt	12.6%	nt
Cc1c(/C=N/NC(=O)c2sc3ccccc3c2Cl)cnn1C	19.8	11.2µM*	-13.1	2µM*	-8.2%
C=C(C)CN(Cc1ccccc1)C(=S)Nc1ccccc1	-1.5	?	21.4	?	-1.9%
Fc1cccc(NC(=S)Nc2cccc3ccccc23)c1	0.2	-2.9%	-1.5	28.8%	-3.1%
SMILES	TRPV1 agonist	VP16 counter	TRPV1 potentiator	RORg inh	uPA generation
NC(=Nc1nc(-c2ccccn2)cc2ccccc12)c1ccccn1	nt	nt	nt	nt	-6.3%
O=C(COC(=O)CNC(=O)c1ccccc1)NC(=O)NC1CCCCC1	nt	nt	nt	nt	3.4%
Cc1onc(-c2ccccc2)c1CNS(=O)(=O)c1cccc(Br)c1	4.6	-6.7%	20.8	-18.6%	-0.9%
C=CCn1c(C(CC(C)C)CC(C)O)n[nH]c1=S (stereo unspecified)	-4.2	3.8%	-12.9	?	0.9%
O=C(NC(=S)NC1C2CC3CC(C2)CC1C3)C12CC3CC(CC(C3)C1)C2 (stereo unspecified)	-3.5	2.82µM*	18.2	1µM*	3.8%
CCn1c(CCCc2ccc(OC)c(C)c2)n[nH]c1=S	-0.7	?	2.6	2.24µM*	5.7%
CC(Sc1cccc(C(F)(F)F)c1)C(=O)NC(N)=O (stereo unspecified)	-2.1	-14.9%	-3.5	18.3%	-6.7%
O=[N+]([O-])c1cccc(S(=O)(=O)NCCNS(=O)(=O)c2cccc([N+](=O)[O-])c2)c1	nt	1.2%	nt	36.0%	nt
CCNc1ncc2nc(-c3ccccc3)c(=O)n(CCOC)c2n1	nt	-4.2%	nt	16.5%	nt
Cc1ccccc1N1C(=O)c2cccc3c(N(C)CCO)ccc(c23)C1=O	28.9	-2.2%	-5.5	11.2µM*	5.8%
CCOC(=O)C1CCCN(C(=S)NC(=O)c2cc(Br)ccc2Cl)C1 (stereo unspecified)	14.3	nt	4.7	nt	-4.1%
CCCN(Cc1ccccc1)C(=S)Nc1cccc(C(F)(F)F)c1	14.3	?	-11.1	-35.0%[10 µM]	-10.7%
COc1ccc(NC(=S)NCc2ccc3c(c2)OCO3)cc1	18.2	?	-10.7	12.6µM*	2.7%
CC(=O)N/C(N)=N/c1nc2cc([N+](=O)[O-])ccc2o1	nt	15.4%	nt	-31.3%	-0.3%
CC(=O)OC[C@H]1O[C@H](C/C=N/OC[C@@H](O)[C@H]2O[C@@H]3OC(C)(C)O[C@@H]3[C@H]2O)C=C[C@@H]1OC(C)=O	-3.9	-9.6%	-5.4	-4.0%	nt
CC1CN=C(c2cccn2Cc2ccc(F)cc2Cl)O1 (stereo unspecified)	-3.7	?	10.6	6.31µM*	2.7%
CCNC(=S)N/N=C(\C)c1ccc2ccccc2c1	15.2	7.08µM*	3.8	2.82µM*	nt
CC(C)CC(=O)N/C(N)=N/c1nc2ccccc2o1	nt	-2.9%	nt	10µM*	-1.3%
O=C(Nc1nc2c(s1)CCCC2)Oc1ccccc1	1.3	-23.3%	-23.0	-28.7%	-1.8%
CC(NC(=S)NCCCN1CCOCC1)C1CC2CCC1C2 (stereo unspecified)	?	?	-7.3	5.62µM*	-1.0%
Cc1cc(C(=O)COC(=O)c2ccc3c(c2)OCO3)c(C)n1Cc1cccs1	23.4	-14.4%	-6.6	9.8%	-2.4%
CC(C)c1ccc(NC2CCCN(C(=O)c3ccco3)C2)cc1 (stereo unspecified)	97.5*	1.8%	-17.6	21.5%	3.0%
C=CCn1c(-c2ccc(Cl)cc2)cnc1SC(C)C(=O)NC(N)=O (stereo unspecified)	-1.6	-3.9%[10 µM]	2.8	?	5.3%
Cc1nc(NC(=S)NC(=O)c2cccs2)ccc1Br	9.3	12.6µM*	-9.4	1.41µM*	-0.3%
